# Experimental data from PubChem BioAssay.
# Calls of active or inactive are those of the source.
# Assays:
# [1] = tested on: Plasmodium falciparum Sir2 (PF13_0152, Sir2A); test: pfSir2 binders on small-molecule microarrays, primary screen, biochemical, small-molecule microarray, 635 nm fluorescence (AID 1098); conditions: small-molecule microarray binding, fluorescence 635 nm; higher = more signal;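 also: score merges spot fluorescence intensity with its signal-to-noise ratio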
# [2] = small-molecule microarray binders of probe aDKK1, primary screen, biochemical, biotinylated probe, 635/667 nm fluorescence (AID 1099); conditions: higher = more signal;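 also: score merges 667nm spot fluorescence with signal to noise across triplicate slides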
# [3] = small-molecule microarray binders of probe aCHRDL2, primary screen, biochemical, biotinylated probe, 635/667 nm fluorescence (AID 1100); conditions: higher = more signal
# [4] = splicing luciferase reporter signal modulators, primary screen, spliceosome inhibition project, cell-based, HEK293, splice +/- reporter (AID 1101); conditions: luminescence, 24 h, higher = more signal, called active from +8 up or from −8 down;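 also: HEK293 cells carrying a splicing-competent luciferase reporter gene; test concentration not given here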
# [5] = target: Fibroblast growth factor 10 (Homo sapiens) (UniProt O15520); test: FGF10 binders on small-molecule microarrays, primary screen, biochemical, small-molecule microarray, 635 nm fluorescence (AID 1102); conditions: FGF10 binding, fluorescence 635 nm, higher = more signal
# [6] = tested on: glycogen synthase kinase-3 (GSK3A per assay name; protocol says GSK3B); test: GSK3 binders on small-molecule microarrays, primary screen, biochemical, small-molecule microarray, 635 nm fluorescence, GSK3A (AID 1103); conditions: small-molecule microarray binding, fluorescence 635 nm; higher = more signal; also: the record names both GSK3A and GSK3B
# [7] = target: Epidermal growth factor receptor (Homo sapiens) (UniProt P00533); test: EGFR binders on small-molecule microarrays, primary screen, biochemical, small-molecule microarray, 635 nm fluorescence (AID 1104); conditions: EGFR binding, higher = more signal;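 also: score merges 667 nm emission intensity with spot signal to noise over triplicate slides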
# [8] = target: Follistatin-related protein 3 (Homo sapiens) (UniProt O95633); test: FSTL3 binders on small-molecule microarrays, primary screen, biochemical, small-molecule microarray, 635 nm fluorescence (AID 1105); conditions: FSTL3 binding, higher = more signal;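 also: score merges emission near 667 nm and signal to noise per printed spot across three slides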
# [9] = target: Dickkopf-related protein 1 (Homo sapiens) (UniProt O94907); test: DKK1 binders on small-molecule microarrays, primary screen, biochemical, small-molecule microarray, 635 nm fluorescence scan (AID 1106); conditions: DKK1 binding, higher = more signal;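 also: score merges emission near 667 nm with signal to noise over three replicate slides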
# [10] = tested on: Inhibin beta A chain (activin A); test: INHBA (activin A) binders on microarrays, primary screen, biochemical, small-molecule microarray, 635 nm fluorescence scan (AID 1107); conditions: small-molecule microarray binding, higher = more signal;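 also: mouse activin A protein probed at 4.33 µg/mL on printed slides; score merges bound-protein fluorescence near 667 nm with spot signal-to-noise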
# [11] = tested on: Human papillomavirus type 1a protein E7 (residues 44-93); test: HPV1a E7 fragment binders on microarrays, primary screen, biochemical, small-molecule microarray, residues 44-93, 635 nm fluorescence (AID 1108); conditions: small-molecule microarray binding, fluorescence 635 nm; higher = more signal;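 also: E7 fragment applied at 1 µg/mL in TBST for 1 h at 4 C; score combines spot fluorescence with its signal to noise ratio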
# [12] = modulators of HCV replicon luciferase signal, primary screen, HCV replication inhibitor project, Huh7 cells, luciferase reporter (AID 1109); conditions: 48 h, higher = more signal;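 also: huh7 hepatoma cells harbouring a luciferase neomycin HCV replicon reporter; luciferase luminescence as measure of HCV replicon replication; test concentration not given here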
# [13] = target: Left-right determination factor 2 (Homo sapiens) (UniProt O00292); test: LEFTY2 binders on small-molecule microarrays, primary screen, biochemical, small-molecule microarray, 635 nm fluorescence scan (AID 1110); conditions: LEFTY2 binding, higher = more signal
# [14] = target: Calmodulin-1 (Homo sapiens) (UniProt P0DP23); test: CALM1 binders on microarrays, EGTA buffer, profiling panel, biochemical, small-molecule microarray, Cy5-labelled CALM1 (AID 1111); conditions: Cy5-CALM1 binding fluorescence, higher = more signal;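 also: labelled calmodulin applied in Tris saline Tween buffer holding calcium plus EGTA and DTT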
# [15] = target: Calmodulin-1 (Homo sapiens) (UniProt P0DP23); test: calcium-bound CALM1 binders on microarrays, profiling panel, artefact control for SMM control-protein annotation, biochemical, small-molecule microarray, Cy5-labelled CALM1, plus calcium (AID 1112); conditions: Cy5-CALM1 binding fluorescence, higher = more signal;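 also: score merges spot fluorescence with signal to noise from triplicate slides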
# [16] = small-molecule microarray binders of probe aWnt5a, primary screen, biochemical, biotinylated probe, 635/667 nm fluorescence (AID 1113); conditions: higher = more signal;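 also: score merges 667 nm fluorescence intensity with signal-to-noise per printed feature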
# [17] = small-molecule microarray binders of probe aShh, primary screen, biochemical, biotinylated probe, 635/667 nm fluorescence (AID 1114); conditions: higher = more signal;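 also: probe is biotin-labelled aShh protein from a stem cell growth factor screen; measures binding of labelled protein to compounds printed on the slide; score merges feature fluorescence at 667 nm with signal-to-noise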
# [18] = small-molecule microarray binders of probe aNog, primary screen, biochemical, biotinylated probe, 635/667 nm fluorescence (AID 1115); conditions: higher = more signal;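 also: probe is biotinylated aNog protein used at 0.15 µg/mL for 1 h at 4 C; z-score combines 667 nm fluorescence of each spot with its signal to noise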
# [19] = target: Torsin-1A-interacting protein 1 (Homo sapiens) (UniProt Q5JTV8); test: LAP1 binders from COS7 cell lysate, primary screen, small-molecule microarray, 635/667 nm fluorescence (AID 1116); conditions: COS7-hLAP1 lysate binding, 635 nm fluorescence, higher = more signal
# [20] = target: Alpha-bungarotoxin (Bungarus multicinctus) (UniProt P60615); test: alpha-bungarotoxin binders on microarray, profiling panel, artefact control for SMM control protein annotation, biochemical, small-molecule microarray, Alexa647 label, 635/667 nm fluorescence (AID 1117); conditions: alpha-BTX-A647 binding fluorescence, higher = more signal
# Sequence of Alpha-bungarotoxin (Bungarus multicinctus) (P60615 whole entry, looked up): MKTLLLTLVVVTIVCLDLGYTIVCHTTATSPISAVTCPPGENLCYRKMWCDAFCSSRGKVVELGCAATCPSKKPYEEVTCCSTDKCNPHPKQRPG
# Sequence of Torsin-1A-interacting protein 1 (Homo sapiens) (Q5JTV8 whole entry, looked up): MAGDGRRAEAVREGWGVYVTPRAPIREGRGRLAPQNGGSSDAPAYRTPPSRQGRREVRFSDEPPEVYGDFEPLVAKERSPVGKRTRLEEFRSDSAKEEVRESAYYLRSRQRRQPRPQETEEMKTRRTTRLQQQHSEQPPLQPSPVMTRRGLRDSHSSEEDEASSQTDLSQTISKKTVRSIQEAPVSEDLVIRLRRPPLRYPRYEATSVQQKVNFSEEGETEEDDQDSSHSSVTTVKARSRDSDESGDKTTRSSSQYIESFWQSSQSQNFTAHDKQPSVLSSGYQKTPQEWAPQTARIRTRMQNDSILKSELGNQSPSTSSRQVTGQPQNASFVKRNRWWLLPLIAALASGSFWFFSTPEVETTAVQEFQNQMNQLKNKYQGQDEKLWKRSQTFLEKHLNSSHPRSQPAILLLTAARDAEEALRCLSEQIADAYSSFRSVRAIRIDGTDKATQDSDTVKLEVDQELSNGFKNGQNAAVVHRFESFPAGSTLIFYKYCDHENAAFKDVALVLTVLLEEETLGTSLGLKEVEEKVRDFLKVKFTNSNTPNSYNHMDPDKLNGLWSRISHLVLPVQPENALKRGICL
# Sequence of Epidermal growth factor receptor (Homo sapiens) (P00533 whole entry, looked up): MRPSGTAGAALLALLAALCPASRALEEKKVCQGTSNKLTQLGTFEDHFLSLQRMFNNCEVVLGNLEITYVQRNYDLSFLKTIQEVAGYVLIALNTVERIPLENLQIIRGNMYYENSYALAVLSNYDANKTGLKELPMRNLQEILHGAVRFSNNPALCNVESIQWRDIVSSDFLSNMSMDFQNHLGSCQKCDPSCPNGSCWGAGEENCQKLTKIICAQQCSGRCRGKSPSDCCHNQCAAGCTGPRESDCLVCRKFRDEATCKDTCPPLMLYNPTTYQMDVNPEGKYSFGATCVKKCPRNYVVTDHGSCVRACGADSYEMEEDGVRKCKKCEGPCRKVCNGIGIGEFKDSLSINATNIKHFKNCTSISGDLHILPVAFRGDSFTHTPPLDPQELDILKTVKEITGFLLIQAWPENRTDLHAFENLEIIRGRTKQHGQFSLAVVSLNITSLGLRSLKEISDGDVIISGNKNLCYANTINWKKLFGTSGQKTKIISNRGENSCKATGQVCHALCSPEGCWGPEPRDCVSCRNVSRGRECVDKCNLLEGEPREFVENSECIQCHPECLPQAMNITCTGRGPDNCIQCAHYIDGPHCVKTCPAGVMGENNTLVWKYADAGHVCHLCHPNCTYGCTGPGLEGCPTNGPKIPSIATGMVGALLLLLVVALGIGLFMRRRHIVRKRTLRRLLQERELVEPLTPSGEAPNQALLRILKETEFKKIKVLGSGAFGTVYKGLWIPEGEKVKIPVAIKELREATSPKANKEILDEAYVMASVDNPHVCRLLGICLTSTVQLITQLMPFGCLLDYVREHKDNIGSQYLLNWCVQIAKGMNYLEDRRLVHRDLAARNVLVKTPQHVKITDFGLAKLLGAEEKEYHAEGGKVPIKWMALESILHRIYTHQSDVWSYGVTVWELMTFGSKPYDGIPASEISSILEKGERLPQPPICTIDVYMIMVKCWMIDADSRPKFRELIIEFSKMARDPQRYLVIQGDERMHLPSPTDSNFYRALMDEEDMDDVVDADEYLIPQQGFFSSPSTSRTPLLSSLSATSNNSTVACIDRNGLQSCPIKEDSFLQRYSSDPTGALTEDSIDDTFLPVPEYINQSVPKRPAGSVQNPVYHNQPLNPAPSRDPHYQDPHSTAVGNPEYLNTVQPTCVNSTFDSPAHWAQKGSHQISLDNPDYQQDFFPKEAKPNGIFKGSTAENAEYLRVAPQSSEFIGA
# Sequence of Follistatin-related protein 3 (Homo sapiens) (O95633 whole entry, looked up): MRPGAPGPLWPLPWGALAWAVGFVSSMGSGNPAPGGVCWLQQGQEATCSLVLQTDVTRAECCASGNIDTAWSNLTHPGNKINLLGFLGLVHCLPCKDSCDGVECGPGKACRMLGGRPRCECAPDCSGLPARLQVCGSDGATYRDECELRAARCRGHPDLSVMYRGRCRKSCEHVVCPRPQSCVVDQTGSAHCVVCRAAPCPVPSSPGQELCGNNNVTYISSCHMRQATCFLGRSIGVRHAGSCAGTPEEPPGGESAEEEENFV
# Sequence of Dickkopf-related protein 1 (Homo sapiens) (O94907 whole entry, looked up): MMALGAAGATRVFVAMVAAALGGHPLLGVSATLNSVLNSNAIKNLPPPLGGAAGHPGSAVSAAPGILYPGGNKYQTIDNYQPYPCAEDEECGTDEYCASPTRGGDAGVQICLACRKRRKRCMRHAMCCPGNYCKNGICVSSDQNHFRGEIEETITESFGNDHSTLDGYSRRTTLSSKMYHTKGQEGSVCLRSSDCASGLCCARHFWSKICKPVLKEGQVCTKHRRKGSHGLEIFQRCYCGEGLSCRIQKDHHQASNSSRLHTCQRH
# Sequence of Left-right determination factor 2 (Homo sapiens) (O00292 whole entry, looked up): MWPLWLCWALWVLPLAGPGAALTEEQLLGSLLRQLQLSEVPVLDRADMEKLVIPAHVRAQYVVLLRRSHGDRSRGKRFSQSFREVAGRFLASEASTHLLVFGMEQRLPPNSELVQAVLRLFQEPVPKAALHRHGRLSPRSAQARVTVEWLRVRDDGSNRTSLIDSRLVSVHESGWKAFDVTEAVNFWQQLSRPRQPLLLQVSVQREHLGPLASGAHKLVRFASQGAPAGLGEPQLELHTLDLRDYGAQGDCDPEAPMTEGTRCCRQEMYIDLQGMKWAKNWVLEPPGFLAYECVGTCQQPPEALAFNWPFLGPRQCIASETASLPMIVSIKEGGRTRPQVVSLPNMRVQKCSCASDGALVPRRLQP
# Sequence of Fibroblast growth factor 10 (Homo sapiens) (O15520 whole entry, looked up): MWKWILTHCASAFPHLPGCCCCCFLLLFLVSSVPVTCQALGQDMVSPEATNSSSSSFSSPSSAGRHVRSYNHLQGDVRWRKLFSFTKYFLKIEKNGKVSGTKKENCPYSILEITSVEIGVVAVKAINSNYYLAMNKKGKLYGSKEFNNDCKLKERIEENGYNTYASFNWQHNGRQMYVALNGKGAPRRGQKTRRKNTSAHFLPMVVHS
SMILES,composite z-score [1],composite z-score [2],composite z-score [3],z-score [4],composite z-score [5],composite z-score [6],composite z-score [7],composite z-score [8],composite z-score [9],composite z-score [10],composite z-score [11],z-score [12],composite z-score [13],composite z-score [14],composite z-score [15],composite z-score [16],composite z-score [17],composite z-score [18],composite z-score [19],composite z-score [20]
CC(C)C[C@@H]1NC(=O)[C@H]2C[C@@H](C(=O)NCCCCCCNC(=O)CS)[C@@H](c3ccc(O)cc3)N2C1=O,1.47,-0.0603,-0.121,-0.0594 (inactive),1.13,1.25,1.08,1.03,0.868,-1.17,1.4,-1.13,0.719,1.56,0.858,-0.0718,-0.0362,-0.164,1.47,-0.827
C[C@]1(C(=O)NCC(F)(F)F)c2ccccc2C(=O)N(Cc2ccc(OC(F)(F)F)cc2)[C@H]1c1ccc(CO)cc1,1.34,-0.0378,0.0314,-0.24 (inactive),0.155,-0.507,0.179,-0.345,0.0106,0.19,0.26,-1.11,-0.143,-0.0779,-0.373,-0.154,-0.0626,-0.519,-0.115,0.25
CN(C)CCCC[C@@H]1NC(=O)[C@H]2C[C@@H](C(=O)O)[C@@H](c3cccc(OCCO)c3)N2C1=O,1.67,0.696,0.555,-0.348 (inactive),0.702,1.14,0.258,0.666,0.969,0.658,-0.226,4.23,0.494,-0.526,0.16,0.0495,0.0611,0.25,0.633,1.47
O=C1O[C@H](c2ccccc2)[C@H](c2ccccc2)N2[C@H]1[C@@H](C(=O)N1CCN(c3ncccn3)CC1)[C@]1(C(=O)Nc3ccccc31)[C@H]2c1ccc(O)cc1,0.612,0.571,0.544,-0.117 (inactive),0.506,0.799,-0.149,-0.0987,0.165,0.0112,1.43,-1.9,-0.412,1.28,0.618,-0.0643,-0.119,0.265,-0.15,0.593
COCCOC(=O)N1C(=O)[C@@]2(c3cc(C#CCCO)ccc31)[C@H](c1ccccc1OCCO)N1[C@H](c3ccccc3)[C@H](c3ccccc3)OC(=O)[C@H]1[C@@H]2C(=O)N1CCc2cc(OC)c(OC)cc2C1,1.12,0.161,0.395,-0.221 (inactive),1.34,1.28,0.529,1.39,0.421,0.504,1.42,-1.36,0.507,1.07,0.0615,-0.0882,-0.0119,-0.0331,1.52,1.49
COc1cccc(OC)c1C(=O)O[C@H]1[C@@H]2OC(=O)[C@H](Cc3cccc(Br)c3)C/C=C/C[C@@H](Cc3cccc(Br)c3)C(=O)O[C@H]2[C@@H](OC)O[C@@H]1CO,-0.178,0.281,0.325,0.0705 (inactive),0.927,0.277,-0.0525,0.735,0.298,0.42,0.479,-2.37,0.309,-0.108,-0.0545,-0.0869,0.111,0.113,0.482,0.528
CN1C=C(C(=O)OCCS(C)(=O)=O)C(C(=O)OCCS(C)(=O)=O)=CC(CCCO)=CC1c1ccc(CN2CCCC2)cc1 (stereo not given),0.867,0.633,0.539,-0.0863 (inactive),1.27,1.3,0.566,1.32,0.602,0.969,1.45,-1.36,0.595,0.693,-0.551,-0.0087,0.261,0.827,0.51,0.745
CC(=O)c1ccc(C(O)C2C=CC3C(=O)NC(=O)C3N2Nc2ccc(Cl)cc2Cl)cc1 (stereo not given),0.366,0.947,1.02,0.58 (inactive),0.554,-0.454,0.0262,0.141,-0.291,1.03,0.18,-0.38,-0.16,0.594,0.468,-0.0161,0.522,1.25,0.0338,0.186
C#CCN(C/C=C/c1ccccc1)[C@H](CO[Si](C)(C)C(C)(C)C)c1ccccc1,0.209,-0.454,-0.541,-0.736 (inactive),0.108,-0.871,-0.468,-0.261,-0.156,-0.0543,-0.115,-2.36,0.301,-0.488,-1.03,-0.0403,-0.0553,-0.565,-0.221,-0.482
COc1cc2c(cc1O)C(C1CC1)N(Cc1ccc([N+](=O)[O-])o1)CC2 (stereo not given),1.53,0.158,0.391,-0.28 (inactive),0.839,0.812,0.117,0.228,-0.327,0.822,1.29,-0.498,-0.423,1.82,1.21,-0.0924,-0.291,1.73,1.04,0.42
COCCOC(=O)N1C(=O)[C@@]2(c3cc(C#CC4(O)CCCCCC4)ccc31)[C@H](c1ccc(OCCO)cc1)N1[C@H](c3ccccc3)[C@H](c3ccccc3)OC(=O)[C@H]1[C@@H]2C(=O)N1CCCCCCC1,1.74,1.63,0.965,-1.55 (inactive),1.35,1.32,0.825,1.51,0.988,1.74,1.41,-1.94,0.725,2.18,1.45,0.716,1.01,2.62,2.51,1.89
